Measured values: PubChem BioAssay

molecular target: Fibroblast growth factor 2 (Homo sapiens) (UniProt P09038); experiment: basic fibroblast growth factor binding to printed compounds – biochemical, small-molecule microarray, 635/667 nm fluorescence, primary screen (AID 1133); settings: FGF2, fluorescence 635/667, higher = more signal
Sequence (P09038 whole entry, looked up): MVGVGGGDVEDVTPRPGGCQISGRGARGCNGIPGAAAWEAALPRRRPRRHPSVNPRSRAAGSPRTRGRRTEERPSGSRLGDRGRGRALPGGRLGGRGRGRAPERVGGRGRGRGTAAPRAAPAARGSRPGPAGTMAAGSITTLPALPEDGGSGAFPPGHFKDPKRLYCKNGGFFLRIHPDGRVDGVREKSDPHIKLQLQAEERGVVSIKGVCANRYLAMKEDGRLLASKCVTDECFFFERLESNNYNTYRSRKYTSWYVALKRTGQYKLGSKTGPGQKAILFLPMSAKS

| Structure (SMILES) | composite z-score |
| --- | --- |
| COc1ccc(C(=O)Nc2ccc(CN3C(=O)[C@]4(O[C@H](CCO)[C@@H]([Si](C)(C)c5ccc(OC)cc5)[C@@H]4C)c4ccccc43)cc2)cc1 | 0.894 |
| COc1cc2c(cc1OC)CN(C(=O)[C@@H]1[C@H]3C(=O)O[C@H](c4ccccc4)[C@H](c4ccccc4)N3[C@H](c3ccc(O)cc3)[C@@]13C(=O)Nc1ccccc13)CC2 | 0.246 |
| [N-]=[N+]=Nc1ccccc1[C@@H]1OC(c2ccc(OCCCO)cc2)=N[C@]1(CCS(=O)(=O)c1ccccc1)C(N)=O | 0.423 |
| COC(=O)[C@@]1(Cc2ccc(F)cc2)[C@H]2c3cc(C(=O)N4CCCC4)n(CCCNc4ncc(C(F)(F)F)cc4Cl)c3C[C@H]2CN1C(=O)c1ccccc1 | -0.903 |
| [N-]=[N+]=Nc1ccccc1[C@@H]1OC(c2ccc(OCCCO)cc2)=N[C@]1(Cc1ccccc1)C(=O)N1CCOCC1 | 0.749 |
| C=CCC(OC(C)=O)[C@@H]1[C@@H](N(Cc2ccc(-c3ccccc3)cc2)C(=O)Cc2ccc(OC)cc2)c2cc(OCCCO)ccc2N1C(=O)Cc1ccc2ccccc2c1 (stereo not given in full) | -0.197 |
| CC1(C)C2C=C(C(O)C3C=CC4C(=O)NC(=O)C4N3Nc3ccc(Cl)cc3Cl)C[C@@H]1C2 (stereo not given in full) | -0.169 |
| CO[C@H]1O[C@H](CO)[C@@H](OC(=O)Nc2cccc(F)c2)[C@H](OC(=O)Nc2ccccc2)[C@@H]1OC(=O)Nc1ccccc1 | 0.843 |
| COc1ccc(C(O)C2C=CC3C(=O)N(Cc4ccccc4)C(=O)C3N2n2cnnc2)cc1OCc1ccccc1 (stereo not given) | -0.385 |
| COC(=O)[C@@]1(Cc2ccc(OC)cc2)[C@H]2c3cc(C(=O)N4CCCC4)n(Cc4ccc(C)c(F)c4F)c3C[C@H]2CN1C(=O)c1ccccc1 | -0.294 |
